Drawing on ChEMBL document CHEMBL3433997, “St. Jude Leishmania screening dataset” (2016), this text covers inhibition for 35 compounds.

The structures appear in SMILES notation.

Holding throughout (format): functional
Experiment [1] concerns the target Solute carrier family 2, facilitated glucose transporter member 1 (Homo sapiens) (UniProt P11166). The experiment is described as follows: ST_JUDE_LEISH: Cytotoxicity at 2uM final concentration against transgenic Leishmania Mexicana promastigotes LmGLUT1 that are glucose transport deficient and complemented with the human glucose transporter GLUT1. Activity is measured by DNA content using SYBR green in vitro.

Experiment [2] has as its target Hexose transporter 1 (Plasmodium falciparum) (UniProt O97467). Briefly: ST_JUDE_LEISH: Cytotoxicity at 2uM final concentration against transgenic Leishmania Mexicana promastigotes LmPfHT that are glucose transport deficient and complemented with the Plasmodium falciparum hexose transporter. Activity is measured by DNA content using SYBR green in vitro.
Experiment [3] concerns the target Glucose transporter (Leishmania mexicana) (UniProt O61059). The experiment is described as follows: ST_JUDE_LEISH: Cytotoxicity at 2uM final concentration against transgenic Leishmania Mexicana promastigotes LmGT2 that are glucose transport deficient and complemented with the L. Mexicana glucose transporter 2. Activity is measured by DNA content using SYBR green in vitro.

Sequence of Solute carrier family 2, facilitated glucose transporter member 1 (Homo sapiens) (P11166 whole entry): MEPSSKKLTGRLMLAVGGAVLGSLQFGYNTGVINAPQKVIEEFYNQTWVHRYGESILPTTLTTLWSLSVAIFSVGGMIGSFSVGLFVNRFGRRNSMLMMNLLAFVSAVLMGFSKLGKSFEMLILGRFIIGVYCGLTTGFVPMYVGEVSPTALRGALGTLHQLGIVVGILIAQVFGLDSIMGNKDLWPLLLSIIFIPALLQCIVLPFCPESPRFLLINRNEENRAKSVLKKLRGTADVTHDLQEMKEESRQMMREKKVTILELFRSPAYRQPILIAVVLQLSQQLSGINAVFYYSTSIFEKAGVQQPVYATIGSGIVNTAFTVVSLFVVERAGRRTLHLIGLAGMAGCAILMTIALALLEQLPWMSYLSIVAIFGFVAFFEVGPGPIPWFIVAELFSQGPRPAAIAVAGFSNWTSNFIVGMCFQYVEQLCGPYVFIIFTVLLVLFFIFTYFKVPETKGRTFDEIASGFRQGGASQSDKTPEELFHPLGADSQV

On to `CN(c1ccc2c(c1)nc(NCc1ccc(F)cc1)n2C)c1ccnc(Nc2ccc(CS(C)(=O)=O)cc2)n1`, for which the inhibition in experiment [1] was -0.61%; in experiment [2], -0.52%; in experiment [3] it was -1.02%.

On to `Cc1[nH]c(C)c(-c2ccc(CCc3cccc(C(F)(F)F)c3)nc2)c(=O)c1Cl`, for which the inhibition was 2.83% in experiment [1], 2.18% in experiment [2] and 0.88% in experiment [3].

On to `COc1ccc2ccccc2c1CNCCCCCCNCc1c(OC)ccc2ccccc12`, for which the figures for the inhibition in experiment [1], in experiment [2] and in experiment [3] were 1.14%, -0.97% and -3.28%, respectively.

For `COc1ccc(NC(=O)CSc2nc(-c3ccccc3Cl)ns2)cc1`, the inhibition is 1.15% in experiment [1], -1.47% in experiment [2] and -2.13% in experiment [3].

Consider `CCOC(=O)C1=C(C)N=c2sc(=Cc3cc(Cl)ccc3O)c(=O)n2C1c1ccc(OC)cc1` (stereo not given), for which the inhibition in experiment [1] is -0.92%; in experiment [2] it was 0%; in experiment [3], 0.91%.

Consider `O=C(c1cc(C(=O)Nc2ccc(F)cc2)c(=O)n(-c2ccc(F)cc2)c1)c1cc(Cl)ccc1O`, for which the inhibition stood at 0.23% in experiment [1], 2.19% in experiment [2] and 0.22% in experiment [3].

On to `CC(C)(C)OC(=O)n1cc(C2CCN(CCCC34CCCc5cccc(c53)NC4=O)CC2)c2ccncc21` (stereo not given), for which the figures for the inhibition in experiment [1], in experiment [2] and in experiment [3] were -0.89%, -0.01% and 9.45%, respectively.

Regarding `O=C(/C=C/c1ccc(Cl)cc1)Nc1ccc2nc(CN3CCCC3)ccc2c1`, the values for the inhibition in experiment [1], in experiment [2] and in experiment [3] were 5.3%, 6.73% and 5.54%, respectively.

For the compound `Cc1cccc2nc(-c3cccc(-c4cccc(NC(=O)Nc5ccsc5)c4)c3)[nH]c12`, the inhibition is 4.96% in experiment [1], 4.46% in experiment [2] and 6.15% in experiment [3].

With `CCn1cc(C=C2Oc3c(ccc(O)c3CN3CCCCC3)C2=O)c2cc(OC)ccc21`, the figures for the inhibition in experiment [1], in experiment [2] and in experiment [3] were 3.02%, 2.04% and -0.31%, respectively.

Regarding `Cc1nc(C)c(-c2ccc(C(=O)c3ccccc3)cc2)c(O)c1Br`, the inhibition in experiment [1] is 5.44%; in experiment [2], 5.49%; in experiment [3] it was 5.35%.

With `COc1ccc(CNCCc2cccs2)cc1-c1ccc(OC)c(S(=O)(=O)NCCN2CCCC2)c1`, the figures for the inhibition in experiment [1], in experiment [2] and in experiment [3] were 3.2%, 1.85% and 3.49%, respectively.

For `CC(C)(C)C1CCC(CC2=C(C(=O)O)c3ccccc3C2=O)CC1` (stereo not given), the inhibition is 1.16% in experiment [1], 0.47% in experiment [2] and -1.33% in experiment [3].

`CC(C)C1C(O)=C(c2ccc3ccccc3c2)C(=O)N1CC1CCCCC1` (stereo not given): the inhibition in experiment [1] was 1.23%; in experiment [2], 1.04%; in experiment [3], -8.52%.

Turning to `CN(C)CCNC(=O)NC1CN(c2ncnc3cc(-c4ccccc4)sc23)C1`, the inhibition in experiment [1] worked out at 5.45%; in experiment [2], 4.29%; in experiment [3], 4.03%.

For the compound `COc1ccc(CN2CCC(CNC(C)c3cccc4ccccc34)CC2)cc1` (stereo not given), the inhibition in experiment [1] turned out to be 7.32%; in experiment [2] it was 12.7%; in experiment [3] it was 5.96%.

For the compound `Nc1cnc(C#Cc2cc3ncnc(N(CCN4CCOCC4)c4ccc(OCc5cccc(F)c5)c(Cl)c4)c3s2)cn1`, the inhibition in experiment [1] was 1.16%; in experiment [2], 0.42%; in experiment [3], -3.58%.

With `CC(C)(C)c1ccc(CN2CCC(NC(=O)c3ccc(-c4cccc(F)c4)s3)CC2)cc1`, the inhibition in experiment [1] was -0.34%; in experiment [2] it was -2.33%; in experiment [3], 2.67%.

In the case of `CN1CCN(c2ncnc3ccc(NC(=O)Nc4ccc(Cl)c(Cl)c4)cc23)CC1`, the inhibition in experiment [1] came out at 5%; in experiment [2], 2.35%; in experiment [3] it was 5.24%.

For the compound `CC(=NNC(N)=O)C1=C(O)C(c2ccccc2)N(C2CCCCC2)C1=O` (stereo not given), the inhibition in experiment [1] is -0.44%; in experiment [2], -0.08%; in experiment [3], -0.27%.

Consider `Cc1nc2c(=O)sc3ccccc3c2n1Cc1ccccc1`, for which the figures for the inhibition in experiment [1], in experiment [2] and in experiment [3] were 0.4%, 7.03% and -1.55%, respectively.

With `Cc1cc(C2CCN(CCCCNC(=O)c3ccc(NC(=O)c4ccc(Cl)cc4)cc3)CC2)c(C)cc1OCc1ccccn1`, the inhibition in experiment [1] turned out to be 2.54%; in experiment [2], 2.64%; in experiment [3], 0.11%.

Consider `CC(C)=C(C(=O)OCc1ccccc1)N1C(=O)[C@@H](NC(c2ccccc2)(c2ccccc2)c2ccccc2)[C@H]1[S+]([O-])CC(=O)OC(C)(C)C` (stereo not given in full), for which the inhibition in experiment [1] is 0.68%; in experiment [2] it was -0.01%; in experiment [3], 0.75%.

Regarding `O=C(Nc1ccc2c(c1)CCN(C1CCC1)CC2)c1ccc(-c2cn3ccccc3n2)cc1`, the results for the inhibition in experiment [1], in experiment [2] and in experiment [3] were 3.01%, 1.01% and 3.48%, respectively.

Turning to `Cn1nccc1C(=O)NCCNCc1ccc(-c2ccc(-c3nc4ccccc4[nH]3)s2)cc1`, the inhibition turned out to be 4.38% in experiment [1], 3.81% in experiment [2] and 0.63% in experiment [3].

Consider `CCOc1c(OC)ccc2c1CCN(CCN1CCC(NC(=O)c3ccc(-c4cccc(C(F)(F)F)c4C(F)(F)F)cc3)CC1)C2`, for which the inhibition in experiment [1] was 1.91%; in experiment [2], 1.96%; in experiment [3] it was 1.39%.

As for `CCn1c(-c2cc(C)on2)nc2cnc(Oc3ccc(C(=O)N4CC(=O)N(C)C4C(C)(C)C)cc3)cc21` (stereo not given), the inhibition in experiment [1] was -1.85%; in experiment [2], 1.92%; in experiment [3] it was 5.58%.

For the compound `CC(C)(NCc1ncc[nH]1)c1nc(-c2ccc(Cl)c(O)c2)c(-c2ccncc2)[nH]1`, the figures for the inhibition in experiment [1], in experiment [2] and in experiment [3] were 2.76%, 3.34% and 3.01%, respectively.

For `Cc1c(Oc2ccc(-n3ccnc3)cc2)ncnc1N1CCC2(CC1)CNCc1ccccc12`, the inhibition was found to be 10.5% in experiment [1], 8.76% in experiment [2] and 2.5% in experiment [3].

`CN(CCS(C)(=O)=O)Cc1ccc(-c2ccc3ncnc(Nc4ccc(OCc5cccc(F)c5)c(Cl)c4)c3c2)o1`: the results for the inhibition in experiment [1], in experiment [2] and in experiment [3] were 2.97%, 0.92% and -0.85%, respectively.

As for `CS(=O)(=O)c1cccc(-c2cnc(N)c3cc(-c4cccc(F)c4)ccc23)c1`, the inhibition in experiment [1] came to 1.57%; in experiment [2] it was 1.63%; in experiment [3], 0.94%.

Consider `C=CCNS(=O)(=O)c1ccc(NC(=O)C(C)Oc2ccc([N+](=O)[O-])cc2)cc1` (stereo not given), for which the inhibition in experiment [1] was 1.52%; in experiment [2] it was 1.56%; in experiment [3], -0.8%.

For the compound `SC(=Nc1ccc2c(c1)OCCO2)NN=Cc1ccccn1`, the inhibition was -0.28% in experiment [1], -0.16% in experiment [2] and 8.54% in experiment [3].

On to `CC1=C(C(=O)Nc2cc3cn[nH]c3cc2F)C(c2cccc(O)c2F)CC(=O)N1` (stereo not given), for which the inhibition was -2.25% in experiment [1], -3.23% in experiment [2] and 0.72% in experiment [3].

`COc1ccc(CCn2c(=N)c(C(=O)NCc3ccccc3)cc3c(=O)n4ccccc4nc32)cc1`: the inhibition stood at 12.9% in experiment [1], 12.8% in experiment [2] and 8.6% in experiment [3].

In general, inhibition refers to the relative decrease from the control value, in per cent.
